Results: ChEMBL document CHEMBL5606458, “ASAP - ZIKV NS2B-NS3 protease fluorescence single point” (2024)
The campaign covered roughly 2,700 compounds. About 160 (5.9%) showed an effect of 50% or more. The sample as a whole holds a higher share of strong results than the screen did.

Molecular target: Nonstructural protein 3 (Zika virus) (UniProt A0A024AXB9)
Sequence (A0A024AXB9 as listed by the source): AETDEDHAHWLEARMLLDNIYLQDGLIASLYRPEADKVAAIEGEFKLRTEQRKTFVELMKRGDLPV

With c1ccc2c(CN3CCC(n4cccn4)CC3)c[nH]c2c1 the inhibition (PRVABC59, Concentration 49.5 uM, Number of replicates 2.0, Standard deviation 0.7832462431332359 %) was 26.9%, the inhibition (PRVABC59, Concentration 99.01 uM, Number of replicates 2.0, Standard deviation 1.440111283496493 %) was 42.5% and the inhibition (PRVABC59, Concentration 198.0 uM, Number of replicates 2.0, Standard deviation 0.6771494756145803 %) was 60.2%.
With NC(=O)[C@H]1CCCN(Cc2c[nH]c3ccccc23)C1 the inhibition (PRVABC59, Concentration 49.5 uM, Number of replicates 2.0, Standard deviation 3.1390869089666538 %) was 3.79%, the inhibition (PRVABC59, Concentration 99.01 uM, Number of replicates 2.0, Standard deviation 3.56900861889403 %) was 10.6% and the inhibition (PRVABC59, Concentration 198.0 uM, Number of replicates 2.0, Standard deviation 2.510612912991002 %) was 20.5%.
For NC[C@H]1C[C@H](NC(=O)[C@@H](NC(=O)OCc2ccccc2)c2ccc(OCc3ccccc3)cc2)C1, the inhibition (PRVABC59, Concentration 49.5 uM, Number of replicates 2.0, Standard deviation 1.2395145381206512 %) was 10.3%, the inhibition (PRVABC59, Concentration 99.01 uM, Number of replicates 2.0, Standard deviation 2.826506577153246 %) was 46.7% and the inhibition (PRVABC59, Concentration 198.0 uM, Number of replicates 2.0, Standard deviation 0.7649713696189122 %) was 82.7%.
In the case of NC[C@H]1C[C@@H](NC(=O)[C@@H](NC(=O)OCc2ccccc2)c2ccc(OCc3ccccc3)cc2)C1, the inhibition (PRVABC59, Concentration 49.5 uM, Number of replicates 2.0, Standard deviation 0.8838686407925086 %) is reported as 24%, the inhibition (PRVABC59, Concentration 99.01 uM, Number of replicates 2.0, Standard deviation 0.4383595932929543 %) is reported as 66.8% and the inhibition (PRVABC59, Concentration 198.0 uM, Number of replicates 2.0, Standard deviation 0.05241044906026695 %) is reported as 91.6%.
With COc1cnccc1NC(=O)c1cccn(CC(C)C)c1=O the inhibition (PRVABC59, Concentration 49.5 uM, Number of replicates 2.0, Standard deviation 2.517858799186995 %) was 14.1%, the inhibition (PRVABC59, Concentration 99.01 uM, Number of replicates 2.0, Standard deviation 2.0130939800794283 %) was 24.9% and the inhibition (PRVABC59, Concentration 198.0 uM, Number of replicates 2.0, Standard deviation 1.1565850502914639 %) was 38%.
Work on O=C1NCc2ccccc2C12CCN(C1CS(=O)(=O)C1)CC2 yielded an inhibition (PRVABC59, Concentration 49.5 uM, Number of replicates 2.0, Standard deviation 2.478163590707131 %) of -2.5%, an inhibition (PRVABC59, Concentration 99.01 uM, Number of replicates 2.0, Standard deviation 1.6189007436906162 %) of -1.76% and an inhibition (PRVABC59, Concentration 198.0 uM, Number of replicates 2.0, Standard deviation 2.7604333789428463 %) of -2.06%.
For N#C[C@H](c1c[nH]c2ccccc12)N1CCCCC1, the inhibition (PRVABC59, Concentration 49.5 uM, Number of replicates 2.0, Standard deviation 0.9976655532404076 %) was 2.57%, the inhibition (PRVABC59, Concentration 99.01 uM, Number of replicates 2.0, Standard deviation 2.0662033924754 %) was 3.53% and the inhibition (PRVABC59, Concentration 198.0 uM, Number of replicates 2.0, Standard deviation 2.2933585318984724 %) was 2.01%.
CN(C)Cc1ccc(C(=O)Nc2cc(Cl)cc(C(=O)NC(C)(C)CO)c2)[nH]1 was tested, and the inhibition (PRVABC59, Concentration 49.5 uM, Number of replicates 2.0, Standard deviation 0.7294034755731748 %) was 25.7%, the inhibition (PRVABC59, Concentration 99.01 uM, Number of replicates 2.0, Standard deviation 0.13537432871783928 %) was 38.6% and the inhibition (PRVABC59, Concentration 198.0 uM, Number of replicates 2.0, Standard deviation 2.37813693875156 %) was 53.1%.
Work on CN(C)Cc1cccc(C(=O)Nc2cc(Cl)cc(C(=O)NC(C)(C)CO)c2)c1 yielded an inhibition (PRVABC59, Concentration 49.5 uM, Number of replicates 2.0, Standard deviation 1.8243044214328226 %) of 6.06%, an inhibition (PRVABC59, Concentration 99.01 uM, Number of replicates 2.0, Standard deviation 1.3712089412013073 %) of 12.5% and an inhibition (PRVABC59, Concentration 198.0 uM, Number of replicates 2.0, Standard deviation 2.8457565601547175 %) of 22%.
CC(C)(CO)NC(=O)c1cc(Cl)cc(NC(=O)c2cc(Cl)ccc2O)c1 gave an inhibition (PRVABC59, Concentration 49.5 uM, Number of replicates 2.0, Standard deviation 2.1093755895168673 %) of 7.55%, an inhibition (PRVABC59, Concentration 99.01 uM, Number of replicates 2.0, Standard deviation 4.458409623609473 %) of 13.5% and an inhibition (PRVABC59, Concentration 198.0 uM, Number of replicates 2.0, Standard deviation 1.5634862358558868 %) of 19.6%.
Work on O=C(Nc1ccc2c(c1)B(O)OC2)c1cccc(OCc2c(Cl)cccc2Cl)c1 yielded an inhibition (PRVABC59, Concentration 49.5 uM, Number of replicates 2.0, Standard deviation 1.6182218422548027 %) of 13.7%, an inhibition (PRVABC59, Concentration 99.01 uM, Number of replicates 2.0, Standard deviation 3.3767515547267357 %) of 18.1% and an inhibition (PRVABC59, Concentration 198.0 uM, Number of replicates 2.0, Standard deviation 1.8193304189589607 %) of 26.3%.
In the case of C[C@@H](NC(=O)c1cc(Cl)ccc1NS(=O)(=O)c1ccc(Oc2ccccc2Cl)cc1)[C@H]1CCCO1, the inhibition (PRVABC59, Concentration 49.5 uM, Number of replicates 2.0, Standard deviation 0.31998022259385983 %) is reported as 30.9%, the inhibition (PRVABC59, Concentration 99.01 uM, Number of replicates 2.0, Standard deviation 0.2133183501303701 %) is reported as 35.1% and the inhibition (PRVABC59, Concentration 198.0 uM, Number of replicates 2.0, Standard deviation 0.1263515313886271 %) is reported as 23.8%.
Compound O=C(c1cc(Cl)ccc1NS(=O)(=O)c1ccc(Oc2ccccc2Cl)cc1)N1CCC[C@H](O)C1 has an inhibition (PRVABC59, Concentration 49.5 uM, Number of replicates 2.0, Standard deviation 2.1414055085112063 %) of 8.55%, an inhibition (PRVABC59, Concentration 99.01 uM, Number of replicates 2.0, Standard deviation 0.8713297847731235 %) of 39.7% and an inhibition (PRVABC59, Concentration 198.0 uM, Number of replicates 2.0, Standard deviation 0.024611062132057417 %) of 79.8%.
CC[C@H]1CCN(C(=O)c2cc(Cl)ccc2NS(=O)(=O)c2ccc(Oc3ccccc3Cl)cc2)C1 gave an inhibition (PRVABC59, Concentration 49.5 uM, Number of replicates 2.0, Standard deviation 0.8056939918249262 %) of 9.4%, an inhibition (PRVABC59, Concentration 99.01 uM, Number of replicates 2.0, Standard deviation 0.9468131045821944 %) of 15.3% and an inhibition (PRVABC59, Concentration 198.0 uM, Number of replicates 2.0, Standard deviation 0.6022197968075486 %) of 23.5%.
Work on O=C(c1cc(Cl)ccc1NS(=O)(=O)c1ccc(Oc2ccccc2Cl)cc1)N1CCCC1 yielded an inhibition (PRVABC59, Concentration 49.5 uM, Number of replicates 2.0, Standard deviation 2.8745469037851152 %) of 9.57%, an inhibition (PRVABC59, Concentration 99.01 uM, Number of replicates 2.0, Standard deviation 3.402955430557717 %) of 14.4% and an inhibition (PRVABC59, Concentration 198.0 uM, Number of replicates 2.0, Standard deviation 3.9207965622968795 %) of 20%.
O=C(c1cc(Cl)ccc1NS(=O)(=O)c1ccc(Oc2ccccc2Cl)cc1)N1CCC[C@@H]1CO was tested, and the inhibition (PRVABC59, Concentration 49.5 uM, Number of replicates 2.0, Standard deviation 0.644882859919004 %) was 6.57%, the inhibition (PRVABC59, Concentration 99.01 uM, Number of replicates 2.0, Standard deviation 0.07876403049715877 %) was 37.2% and the inhibition (PRVABC59, Concentration 198.0 uM, Number of replicates 2.0, Standard deviation 0.031176529605690447 %) was 69.4%.
O=C(NC[C@H]1CCCO1)c1cc(Cl)ccc1NS(=O)(=O)c1ccc(Oc2ccccc2Cl)cc1 was tested, and the inhibition (PRVABC59, Concentration 49.5 uM, Number of replicates 2.0, Standard deviation 0.526737151348054 %) was 37%, the inhibition (PRVABC59, Concentration 99.01 uM, Number of replicates 2.0, Standard deviation 0.29372509619508946 %) was 35.9% and the inhibition (PRVABC59, Concentration 198.0 uM, Number of replicates 2.0, Standard deviation 0.7843616173322282 %) was 19.9%.
